Most compounds without a hit are left out; they make up all but 4.8% or so of the library.
DAX1 inh-1 = DAX1 (NR0B1) inhibitors on StAR promoter, primary screen, cell-based, luminescence, SF-1 (NR5A1), full-length DAX-1. HEK293T StAR-luciferase reporter, SF-1/DAX-1 repression relief. inhibition, % at 6.8 µM. 1.1% of 370,000 active. AID 652010, 2013;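 active means inhibition above the mean over all tested compounds plus 3 SD, cut at about 3.6% in these data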;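 further: 0% = DAX-1 cells with DMSO and 100% = cells lacking DAX-1 with DMSO; higher inhibition means more luminescence from relief of DAX-1 repression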
DAX1 inh-2 = DAX1 (NR0B1) inhibitors, primary screen, cell-based, HEK293, Gal4-DAX1, luciferase luminescence; Nuclear receptor subfamily 0 group B member 1 (Homo sapiens), P51843; HEK293 Gal4-DAX1 luciferase reporter; inhibition, % at 6.75 µM; 0.99% of 340,000 active; AID 504766, 2011;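 active means inhibition above the mean over all tested compounds plus 3 SD, cut at about 4.2% in these data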;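 further: 0% = DAX1-transfected cells with DMSO and 100% = empty-vector control cells with DMSO; inhibition shows as a rise in luminescence from relieved DAX1 repression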
Target sequence (P51843 207-470 limits assumed): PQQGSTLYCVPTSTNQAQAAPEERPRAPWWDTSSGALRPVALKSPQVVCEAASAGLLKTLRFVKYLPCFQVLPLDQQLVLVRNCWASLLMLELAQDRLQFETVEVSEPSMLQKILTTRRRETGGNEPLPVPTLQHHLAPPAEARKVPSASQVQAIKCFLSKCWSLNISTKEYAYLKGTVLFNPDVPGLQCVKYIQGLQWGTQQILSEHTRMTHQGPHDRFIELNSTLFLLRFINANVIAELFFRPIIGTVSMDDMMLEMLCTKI
hcDAF-12 act = H. contortus DAF-12 nuclear receptor activators, primary screen, cell-based, luminescence, HEK293, lit1-tk-luc reporter; AID 652067, 2013; 1.4% of 370,000 active; activation, % at 6.8 µM; HEK293 hcDAF-12 lit1-tk-luc reporter; 0% DMSO, 100% Δ7-dafachronic acid;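 active means activation above the mean of all tested compounds plus 3 SD, cut at about 5.5% in these data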;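 further: 100% = response to 3 µM Δ7-dafachronic acid high control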
hgDAF12 agonist = H. glycines DAF-12 receptor agonists, primary screen, cell-based, luminescence, HEK293, GAL4 fusion, UAS-luciferase. activation, % at 6.8 µM. Nuclear hormone receptor DAF-12 (Heterodera glycines), GAL4 fusion. HEK293 GAL4-hgDAF12 UAS-luciferase reporter, agonist luminescence; normalized to butyrate control. 1.8% of 370,000 active;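 active means activation above a cutoff set at the mean of all screened compounds plus 3 SD, cut at about 10% in these data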;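 further: 0% = DMSO wells and 100% = sodium butyrate wells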
ssDAF-12 act = S. stercoralis DAF-12 nuclear receptor activators, primary screen, cell-based, luminescence, HEK293, GRIP1 co-expression, lit1-tk-luc | Nuclear hormone receptor DAF-12 (Strongyloides stercoralis) | HEK293 ssDAF-12/GRIP1 lit1-tk-luc reporter; % of 3 µM dafachronic acid response | activation, % at 6.8 µM | 1% of 370,000 active;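 active means activation above the mean over all tested compounds plus 3 SD, cut at about 0.9% in these data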;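 further: 0% = DMSO-only wells and 100% = 3 µM delta7-dafachronic acid wells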
SMARCA2 activ = SMARCA2 (BRM) function activators, primary screen, cell-based, luminescence, high throughput. MG213 cells, MMTV-luciferase reporter, dexamethasone, overnight. activation, % at 9.1 µM. 1% of 370,000 active. AID 652017, 2013; in the data active means activation above about 7.8%;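 further: 0% = vehicle wells and 100% = reference activator wells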
* = called active by the depositor; . = no result shown.

SMILES	DAX1 inh-1	DAX1 inh-2	hcDAF-12 act	hgDAF12 agonist	ssDAF-12 act	SMARCA2 activ
CCCCCCn1cc(CN2CC(N3CCN(CCN(C)C)CC3)CS2(=O)=O)nn1 (stereo unspecified)	3.9*	.	-1	-2	-1	-4
CNC(=S)NNC(=O)c1oc2nc(-c3ccccc3)cc(C)c2c1N	1	2	6.1*	1	0	-5
NC(=O)c1ncn([C@@H]2O[C@H](C(=O)N[C@H](Cc3c[nH]c4ccccc34)C(=O)N3CCN(CC(=O)N4CCCC4)CC3)[C@@H](O)[C@H]2O)n1	0	.	1	0	0	-1
Cc1ccc(NC(=O)OCc2cc(-c3ccccc3)on2)cc1	0	3	0	1	-1	0
O=C(CC1CCCCC1)NCCCN1CCOCC1	0	-1	6.1*	-1	-1	-2
Cc1nc2c(-c3ccccc3)c[nH]n2c(=O)c1Cc1ccccc1	2	5.7*	1	6	-1	3
O=C(NCCc1cccs1)C1CC(c2ccc([N+](=O)[O-])cc2)=NO1 (stereo unspecified)	1	3	5.8*	8	1	7
CCOC(=O)c1c(-c2ccccc2)cn2c(C)cc(C)nc12	1	0	0	12*	-1	7
O=C1NN=COc2ccccc21	1	-1	5.7*	2	0	5
O=C(Nc1ccc(F)c(Cl)c1)c1ccccc1NC(=O)C1CCCCC1C(=O)O (stereo unspecified)	1	1	2	7	0	2
CSCCC(N=C(NS(=O)(=O)c1ccc(C)cc1)c1ccccc1)C(=O)O (stereo unspecified)	0	4.3*	2	4	-2	-2
Fc1cc(F)c2nc(Nc3nc4cc5c(cc4s3)OCO5)sc2c1	1	1	0	1	0	-1
CCOc1ccc2nc(CN3CCN(Cc4ccccc4OCC)C(CCO)C3)ccc2c1 (stereo unspecified)	-1	-3	-4	-5	-2	-5
Cc1ccc(NC(=O)CSc2nnc3ccccn23)c(Cl)c1	3	4	3	8	1	7.9*
CCOc1ccc(N2C(=O)C(Cl)=C(Nc3ccccc3O)C2=O)cc1	-1	0	5.6*	5	1	1
CNc1nc(N)c([N+](=O)[O-])c(Nc2ccccc2)n1	.	.	-1	-2	-1	.
COC(=O)c1cc2c(c3c4cc(OC)ccc4n(C(=O)c4ccccc4)c13)C(=O)N(Cc1ccco1)C2	-4	.	-3	-8	-1	2
COc1cccc(CCc2nnc(CCC(=O)N3CCCC3c3nccs3)o2)c1 (stereo unspecified)	0	4.2*	-1	-2	-2	-2
O=C(Cc1c[nH]c2ccccc12)Nc1ccc(Nc2cccnc2)cc1	-1	.	0	-2	0	-2
C[C@H](CO)N1C[C@H](C)[C@@H](CN(C)S(C)(=O)=O)OCc2cn(nn2)CCCC1=O	0	.	0	0	0	0
O=C(Nc1ccccc1Oc1ccccc1)c1ccccc1F	0	0	-1	0	-1	9.5*
c1ccc(CSc2nnc3ccc(-c4cccs4)nn23)nc1	0	1	1	4	-2	0
CC(C)(C)OC(=O)N1CCC[C@@H]1C(=O)N1CCC[C@@H]1C(=O)NCc1ccccc1	-1	.	-2	-1	-1	-3
COc1ccc(Cn2cc(CN3[C@@H](CC(C)C)COc4ccc(Cl)cc4S3(=O)=O)nn2)cc1	0	.	-1	-2	-1	-2
O=C(/C=C/c1c(F)cccc1Cl)Nc1ncccn1	2	4.6*	5	6	0	3
SMILES	DAX1 inh-1	DAX1 inh-2	hcDAF-12 act	hgDAF12 agonist	ssDAF-12 act	SMARCA2 activ
O=C(Oc1coc(CSc2ncccn2)cc1=O)c1ccc([N+](=O)[O-])cc1	.	.	-2	2	-1	.
CC1(C)CNC(=O)c2sc(N3CCCCC3)nc2C1	0	5.6*	0	1	0	-1
O=C(Nc1ccc(F)cc1F)C1CCCN1S(=O)(=O)c1cccnc1 (stereo unspecified)	-1	.	-1	-3	-1	-6
CCN1CCCC1CNC(=O)c1[nH]c2ccc(OC)cc2c1C (stereo unspecified)	0	3	-1	2	-1	-4
O=C(NCC1CCN(C(=O)C(=O)c2cc3ccccc3o2)CC1)c1ccc2c(c1)OCCCO2	1	.	0	0	-1	-4
Cc1ccc(S(=O)(=O)N2CCOCC2)cc1NC(=O)CSCc1c(C)noc1C	3.6*	1	-1	0	-1	0
COc1ccccc1NC(=O)Cn1nnc(-c2ccccc2NC(=O)c2cc3ccccc3oc2=O)n1	3	2	14*	7	1	3
COc1ccc(C(=O)CSC#N)cc1OC	-1	2	0	13*	-1	-2
COc1ccc(S[C@]2(C(=O)N3CCOCC3)CC(=O)N(c3ccc(OC)cc3)[C@@H]2c2ccc(OC)cc2)cc1	-1	.	-1	2	-1	-6
O=C(Nc1cccnc1)Nc1ccc2c(c1)OCO2	1	1	5	8	0	0
Nc1nc(CSc2nc3ccccc3[nH]2)cs1	0	4.6*	4	4	0	3
O=C(Nc1ccc2c(c1)OCO2)Nc1cnccn1	0	2	0	6	-1	-1
O=C(COc1ccccc1)NCC(c1ccco1)N1CCN(c2ccccc2)CC1 (stereo unspecified)	-2	-2	0	12*	-1	-1
CCOc1ccc(NC(=O)Nc2ccccc2SC)cc1	2	4.5*	4	11*	-1	2
CCN(CC)S(=O)(=O)c1ccc(N2CCCCC2)c(NC(=O)/C(C#N)=C/c2ccc(OC)cc2)c1	0	-1	6.3*	0	-1	1
Nc1ccc2nc(CCCCc3nc4ccccc4[nH]3)[nH]c2c1	0	0	0	1	0	0
Cc1ccc(-c2cc(NC(=O)c3ccccc3[N+](=O)[O-])n[nH]2)cc1	0	-2	-1	1	-1	1
COc1ccc(OC)c(Cc2nnc(CCC(=O)N3CCN(C4CCCC4)CC3)o2)c1	3.7*	1	2	4	-1	7.8*
